Numbering of substitutions follows the chain as printed.
Columns and labels:
Experiment in all cases: PBM; 200 nM protein, PBS
Settings in all cases: dsDNA, one strand shown
SIX6 [1] = biological target: T1, SIX6 (Homo sapiens, UniProt O95475 114-200, L167I)
T1 sequence: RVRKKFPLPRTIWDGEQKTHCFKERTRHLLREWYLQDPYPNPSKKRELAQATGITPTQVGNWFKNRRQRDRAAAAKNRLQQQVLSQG

SIX6 [2] = biological target: T2, SIX6 (Homo sapiens, UniProt O95475 114-200, L143V)
T2 sequence: T1 sequence with L30V, I54L

SIX6 [3] = biological target: T3, SIX6 (Homo sapiens, UniProt O95475 114-200, H141N)
T3 sequence: T1 sequence with H28N, I54L

SIX6 [4] = biological target: T4, SIX6 (Homo sapiens, UniProt O95475 114-200, T165P)
T4 sequence: T1 sequence with T52P, I54L

SIX6 [5] = biological target: T5, SIX6 (Homo sapiens, UniProt O95475 114-200, L167M)
T5 sequence: T1 sequence with I54M

SIX6 [6] = biological target: T6, SIX6 (Homo sapiens, UniProt O95475 114-200, L143M)
T6 sequence: T1 sequence with L30M, I54L

SIX6 [7] = biological target: T7, SIX6 (Homo sapiens, UniProt O95475 114-200, L143I)
T7 sequence: T1 sequence with L30I, I54L

SIX6 [8] = biological target: T8, SIX6 (Homo sapiens, UniProt O95475 114-200, T165G)
T8 sequence: T1 sequence with T52G, I54L

SIX6 [9] = biological target: T9, SIX6 (Homo sapiens, UniProt O95475 114-200, T139Q)
T9 sequence: T1 sequence with T26Q, I54L

SIX6 [10] = biological target: T10, SIX6 (Homo sapiens, UniProt O95475 114-200, T165A)
T10 sequence: T1 sequence with T52A, I54L

SIX6 [11] = biological target: T11, SIX6 (Homo sapiens, UniProt O95475 114-200, L167V)
T11 sequence: T1 sequence with I54V

SIX6 [12] = biological target: T12, SIX6 (Homo sapiens, UniProt O95475 114-200)
T12 sequence: T1 sequence with I54L

SIX6 [13] = biological target: T13, SIX6 (Homo sapiens, UniProt O95475 114-200, T165I)
T13 sequence: T1 sequence with T52I, I54L

| Sequence | binding signal (SIX6 [1]) | binding signal (SIX6 [2]) | binding signal (SIX6 [3]) | binding signal (SIX6 [4]) | binding signal (SIX6 [5]) | binding signal (SIX6 [6]) | binding signal (SIX6 [7]) | binding signal (SIX6 [8]) | binding signal (SIX6 [9]) | binding signal (SIX6 [10]) | binding signal (SIX6 [11]) | binding signal (SIX6 [12]) | binding signal (SIX6 [13]) |
| --- | --- | --- | --- | --- | --- | --- | --- | --- | --- | --- | --- | --- | --- |
| GGGTATCA | 11.7 upbm affinity estimate (log intensity, higher = more binding, comparable within an allelic series) | 10.5 upbm affinity estimate (log intensity, higher = more binding, comparable within an allelic series) | 11.7 upbm affinity estimate (log intensity, higher = more binding, comparable within an allelic series) | 9.44 upbm affinity estimate (log intensity, higher = more binding, comparable within an allelic series) | 11 upbm affinity estimate (log intensity, higher = more binding, comparable within an allelic series) | 11.4 upbm affinity estimate (log intensity, higher = more binding, comparable within an allelic series) | 10.6 upbm affinity estimate (log intensity, higher = more binding, comparable within an allelic series) | 11.8 upbm affinity estimate (log intensity, higher = more binding, comparable within an allelic series) | 11.6 upbm affinity estimate (log intensity, higher = more binding, comparable within an allelic series) | 11.6 upbm affinity estimate (log intensity, higher = more binding, comparable within an allelic series) | 11.6 upbm affinity estimate (log intensity, higher = more binding, comparable within an allelic series) | 11.4 upbm affinity estimate (log intensity, higher = more binding, comparable within an allelic series) | 11.5 upbm affinity estimate (log intensity, higher = more binding, comparable within an allelic series) |
| CCCCGAGG | 8.95 upbm affinity estimate (log intensity, higher = more binding, comparable within an allelic series) | 8.89 upbm affinity estimate (log intensity, higher = more binding, comparable within an allelic series) | 8.99 upbm affinity estimate (log intensity, higher = more binding, comparable within an allelic series) | 8.94 upbm affinity estimate (log intensity, higher = more binding, comparable within an allelic series) | 9.01 upbm affinity estimate (log intensity, higher = more binding, comparable within an allelic series) | 9.07 upbm affinity estimate (log intensity, higher = more binding, comparable within an allelic series) | 8.96 upbm affinity estimate (log intensity, higher = more binding, comparable within an allelic series) | 9.07 upbm affinity estimate (log intensity, higher = more binding, comparable within an allelic series) | 9.12 upbm affinity estimate (log intensity, higher = more binding, comparable within an allelic series) | 8.94 upbm affinity estimate (log intensity, higher = more binding, comparable within an allelic series) | 9 upbm affinity estimate (log intensity, higher = more binding, comparable within an allelic series) | 8.97 upbm affinity estimate (log intensity, higher = more binding, comparable within an allelic series) | 8.96 upbm affinity estimate (log intensity, higher = more binding, comparable within an allelic series) |
| CAGCTGGC | 8.7 upbm affinity estimate (log intensity, higher = more binding, comparable within an allelic series) | 8.78 upbm affinity estimate (log intensity, higher = more binding, comparable within an allelic series) | 8.72 upbm affinity estimate (log intensity, higher = more binding, comparable within an allelic series) | 8.91 upbm affinity estimate (log intensity, higher = more binding, comparable within an allelic series) | 8.72 upbm affinity estimate (log intensity, higher = more binding, comparable within an allelic series) | 8.61 upbm affinity estimate (log intensity, higher = more binding, comparable within an allelic series) | 8.88 upbm affinity estimate (log intensity, higher = more binding, comparable within an allelic series) | 8.8 upbm affinity estimate (log intensity, higher = more binding, comparable within an allelic series) | 8.91 upbm affinity estimate (log intensity, higher = more binding, comparable within an allelic series) | 8.79 upbm affinity estimate (log intensity, higher = more binding, comparable within an allelic series) | 8.84 upbm affinity estimate (log intensity, higher = more binding, comparable within an allelic series) | 8.73 upbm affinity estimate (log intensity, higher = more binding, comparable within an allelic series) | 8.69 upbm affinity estimate (log intensity, higher = more binding, comparable within an allelic series) |
| GGCCCCAA | 8.91 upbm affinity estimate (log intensity, higher = more binding, comparable within an allelic series) | 8.77 upbm affinity estimate (log intensity, higher = more binding, comparable within an allelic series) | 8.92 upbm affinity estimate (log intensity, higher = more binding, comparable within an allelic series) | 9.01 upbm affinity estimate (log intensity, higher = more binding, comparable within an allelic series) | 8.96 upbm affinity estimate (log intensity, higher = more binding, comparable within an allelic series) | 8.92 upbm affinity estimate (log intensity, higher = more binding, comparable within an allelic series) | 8.81 upbm affinity estimate (log intensity, higher = more binding, comparable within an allelic series) | 8.9 upbm affinity estimate (log intensity, higher = more binding, comparable within an allelic series) | 9.04 upbm affinity estimate (log intensity, higher = more binding, comparable within an allelic series) | 8.9 upbm affinity estimate (log intensity, higher = more binding, comparable within an allelic series) | 8.9 upbm affinity estimate (log intensity, higher = more binding, comparable within an allelic series) | 8.82 upbm affinity estimate (log intensity, higher = more binding, comparable within an allelic series) | 8.91 upbm affinity estimate (log intensity, higher = more binding, comparable within an allelic series) |
| CGCGGCCA | 8.81 upbm affinity estimate (log intensity, higher = more binding, comparable within an allelic series) | 8.96 upbm affinity estimate (log intensity, higher = more binding, comparable within an allelic series) | 8.88 upbm affinity estimate (log intensity, higher = more binding, comparable within an allelic series) | 8.99 upbm affinity estimate (log intensity, higher = more binding, comparable within an allelic series) | 8.82 upbm affinity estimate (log intensity, higher = more binding, comparable within an allelic series) | 8.81 upbm affinity estimate (log intensity, higher = more binding, comparable within an allelic series) | 8.93 upbm affinity estimate (log intensity, higher = more binding, comparable within an allelic series) | 8.87 upbm affinity estimate (log intensity, higher = more binding, comparable within an allelic series) | 8.91 upbm affinity estimate (log intensity, higher = more binding, comparable within an allelic series) | 8.86 upbm affinity estimate (log intensity, higher = more binding, comparable within an allelic series) | 8.96 upbm affinity estimate (log intensity, higher = more binding, comparable within an allelic series) | 8.84 upbm affinity estimate (log intensity, higher = more binding, comparable within an allelic series) | 8.87 upbm affinity estimate (log intensity, higher = more binding, comparable within an allelic series) |
| CGTATCAA | 11.1 upbm affinity estimate (log intensity, higher = more binding, comparable within an allelic series) | 10.2 upbm affinity estimate (log intensity, higher = more binding, comparable within an allelic series) | 11.2 upbm affinity estimate (log intensity, higher = more binding, comparable within an allelic series) | 9.64 upbm affinity estimate (log intensity, higher = more binding, comparable within an allelic series) | 10.6 upbm affinity estimate (log intensity, higher = more binding, comparable within an allelic series) | 11.1 upbm affinity estimate (log intensity, higher = more binding, comparable within an allelic series) | 10.3 upbm affinity estimate (log intensity, higher = more binding, comparable within an allelic series) | 11.1 upbm affinity estimate (log intensity, higher = more binding, comparable within an allelic series) | 11 upbm affinity estimate (log intensity, higher = more binding, comparable within an allelic series) | 11.1 upbm affinity estimate (log intensity, higher = more binding, comparable within an allelic series) | 10.9 upbm affinity estimate (log intensity, higher = more binding, comparable within an allelic series) | 10.9 upbm affinity estimate (log intensity, higher = more binding, comparable within an allelic series) | 11 upbm affinity estimate (log intensity, higher = more binding, comparable within an allelic series) |
